# Laboratory results: PubChem BioAssay (NCATS)
# Several values for one entry are separate records, joined by “and”; a condition that tells them apart may be missing. Equal values may be shown once. Values without a mark were called inactive. Results filed as inconclusive are left out. Where a call stands in place of a potency, no number is given. For some assays here: Potency and affinity values are given separately. Activity calls are given as the source filed them.
# Legend:
# [1] = Immunotoxin (HA22) sensitization/mitigation study. Vehicle arm (PBS) (AID 1159510); note: potency is the fitted concentration of half-maximal effect
# [2] = Ebola virus entry assay, reporter ratio channel; Channel type: primary
# [3] = qHTS Assay for Identifying Gametocytocidal Compounds (AID 743244; active = well fitted curve in the direction sought with a large enough effect; an effect the other way counts as inactive or inconclusive;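 note: actives lower the fluorescent signal which means gametocytes are killed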); conditions: P. falciparum 3D7 stage III-V gametocytes, alamarBlue, 72 h; max response: hits give low values
# How it was run: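 Stage III-V P. falciparum 3D7 gametocytes, 20,000 per well, were exposed to compounds for 72 h at 37C, 5% CO2. AlamarBlue was then added for 24 h and viability was read as fluorescence at Ex 525/Em 598 nm.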
# [4] = qHTS assay for cell viability of HEK293 cells (AID 743288; active = well fitted curve in the direction sought with a large enough effect; an effect the other way counts as inactive or inconclusive; note: nearly all actives have a fitted effect of over 50% in size); conditions: ATP luminescence (CellTiter-Glo), 18 h; max response: hits give low values
# How it was run: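 Readout is luciferase-coupled ATP content (CellTiter-Glo luminescence, 30 min room temperature) as a measure of metabolically competent cells. Parental HEK293 cells were plated 5 h or more before compound addition, then treated 18 h at 37 C.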
# [5] = qHTS assay for cell viability of the p53RE-bla HCT-116 cell line (AID 743292; active = well fitted curve in the direction sought with a large enough effect; an effect the other way counts as inactive or inconclusive; note: nearly all actives have a fitted effect of over 55% in size)
# How it was run: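 After plating at 4,000 cells per well and a 5 h rest at 37 C, HCT-116 cells carrying p53RE-bla received test chemicals in DMSO. Sixteen hours later at 37 C, CellTiter-Glo was added and luminescence recorded following 30 min at room temperature.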
# [6] = Ebola virus entry assay, green channel fluorescence
# [7] = Ebola virus entry assay, blue channel (ratio component)
# [8] = Ebola virus entry cell assay, ratio channel
# [9] = Ebola virus entry assay, blue channel fluorescence
# [10] = Ebola virus entry reporter assay, green channel fluorescence
smiles,measurement,setting,value
CN1CCN(c2cc(C(=O)Nc3ccc4c(c3)-c3c(c(C(N)=O)nn3-c3ccc(F)cc3)CC4)c(Cl)cn2)CC1,Potency,[1],26.4 µM (active)
COc1ccc(C2=N[C@H](c3ccc(Cl)cc3)[C@H](c3ccc(Cl)cc3)N2C(=O)N2CCNC(=O)C2)c(OC(C)C)c1,Potency,[1],2.64 µM (active)
CC(C)(C)NCC(O)c1ccc(O)c(CO)c1 (stereo unspecified),outcome,[2],inactive
O=[N+]([O-])c1c2ccccc2cc2ccccc12,max response,[3],-7.57%
same,max response,[4],-0.948%
same,Potency,[5],inactive
same,outcome,[6],inactive
same,outcome,[2],inactive
same,outcome,[7],inactive
CCOc1cc(NC(C)=O)ccc1C(=O)OC,outcome,[2],inactive
COc1cccc(OC)c1-c1cc(C(=O)NC2(C(=O)O)C3CC4CC(C3)CC2C4)nn1-c1ccnc2cc(Cl)ccc12 (stereo unspecified),Potency,[1],29.6 µM (active)
COCCOCCO,max response,[3],-9.77%
same,max response,[4],-8% and -15.7%
same,Potency,[5],inactive
same,outcome,[6],inactive
same,outcome,[2],inactive
same,outcome,[7],inactive
CC(=O)Nc1ccc(O)cc1,outcome,[2],inactive
same,outcome,[7],inactive
CN(C)Cc1ccc(-c2nc3cccc4c3n2CCNC4=O)cc1,Potency,[1],23.5 µM (active)
CC(=O)c1c(C)c2cnc(Nc3ccc(N4CCNCC4)cn3)nc2n(C2CCCC2)c1=O,Potency,[1],16.6 µM (active)
CCOCCOC(C)=O,max response,[3],4.31%
same,max response,[4],-0.828%
same,Potency,[5],inactive
same,outcome,[6],inactive
same,outcome,[2],inactive
same,outcome,[7],inactive
O=C(O)C(Cl)Cl,max response,[3],-4.42% and 4.64%
same,max response,[4],-7.67% and 1.66%
same,Potency,[5],inactive
same,outcome,[6],inactive
same,outcome,[2],inactive
same,outcome,[7],inactive
C[C@]12CC[C@H](O)CC1=CC[C@@H]1[C@H]2CC[C@]2(C)C(c3cccnc3)=CC[C@H]12,Potency,[1],1.87 µM (active)
O=C(O)c1ccccc1O,outcome,[2],inactive
same,outcome,[7],inactive
CN1[C@@H]2CC[C@H]1CC(OC(=O)C(O)c1ccccc1)C2 (stereo partly specified),outcome,[7],inactive
COc1ccccc1[C@H](c1cccc2ccccc12)[C@@](C)(C#N)C(=O)N1CCC(c2cccc(C(F)(F)F)c2)CC1,Potency,[1],inactive
CCC[C@H](NC(=O)C(C#N)=Cc1cccc(Br)n1)c1ccccc1,Potency,[1],1.05 µM (active)
CC(C)C[C@H](NC(=O)[C@@H](O)[C@H](N)Cc1ccccc1)C(=O)O,Potency,[1],inactive
Clc1ccccc1CN1CCc2sccc2C1,outcome,[2],inactive
same,outcome,[7],inactive
CC(C)(C)c1cc(NC(=O)Nc2ccc(-c3cn4c(n3)sc3cc(OCCN5CCOCC5)ccc34)cc2)no1,Potency,[1],0.59 µM (active)
COc1cccc2c1C(=O)c1c(O)c3c(c(O)c1C2=O)C[C@](O)(C(=O)CO)C[C@@H]3O[C@H]1C[C@H](N)[C@@H](O)[C@H](C)O1,AC50,[8],7.08 µM (active)
C1CCC(NC2CCCCC2)CC1,max response,[3],18.7%
same,max response,[4],4.88% and 5.5% and 0.405%
same,Potency,[5],inactive
same,outcome,[6],inactive
same,outcome,[2],inactive
same,outcome,[7],inactive
Cn1c(=O)c(F)c(Nc2ccc(I)cc2F)c2c(=O)n(C[C@@H](O)CO)cnc21,Potency,[1],23.5 µM (active)
Cc1cc(C(=O)NNCc2ccccc2)no1,outcome,[9],inactive
same,outcome,[10],inactive
same,outcome,[8],inactive
O=C(O)c1cc(Oc2ccc(C(F)(F)F)cc2Cl)ccc1[N+](=O)[O-],max response,[3],-10.7%
same,max response,[4],-14.8%
same,Potency,[5],inactive
same,outcome,[6],inactive
same,outcome,[2],inactive
same,outcome,[7],inactive
Cc1ccccc1C(C(=O)NC1CCCC1)N(C(=O)Cn1cnc2ccccc21)c1cccc(F)c1 (stereo unspecified),Potency,[1],23.5 µM (active)
CC(C)(C)NC[C@H](O)c1ccc(O)cc1Cl,max response,[3],2.84%
same,outcome,[6],inactive
same,outcome,[2],inactive
same,outcome,[7],inactive
O=C(O)COc1ccccc1,max response,[3],-2.31%
same,max response,[4],-7.91%
same,Potency,[5],inactive
same,outcome,[6],inactive
same,outcome,[2],inactive
same,outcome,[7],inactive
